PubChem BioAssay (NCI)
Values joined by “and” are separate entries in the source; they are usually repeats but may differ in a detail not shown here. Equal values may be shown once. Compounds without any hit were thinned out: in the full panel of roughly 83,000, 20% have a hit.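 Assay: single dose, 48 h. Readout: percent growth (0 = no net growth; negative = cell death). Active: <10.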 Active and inactive are the calls of the source.

System: MDA-MB-468 breast
Assay: NCI-60 one-dose screen, 48 h (100 = growth as untreated, 0 = no growth, -100 = all killed)
Details: 10 µM unless noted

With `C=CCNc1nc(O)c(/C=C2\C=Nc3ncccc32)s1` as the compound, how does the growth read?
Its growth is 1.02% (active).

With `NCCOc1ncccc1/C=C1\c2ccccc2-c2ccc([N+](=O)[O-])cc21` as the compound, how does the growth read?
The growth was -39.2% (active).

For `O=[N+]([O-])c1ccc(N/N=C/c2cccc3ccccc23)nc1`, which growth is on record?
The growth was 77.2% (inactive).

For `CCN(CC)S(=O)(=O)c1ccc(NC(=O)CSc2nnc(C)n2-c2ccccc2)cc1`, which growth is on record?
Its growth is 90.6% (inactive).

With `Cc1ccc(Cn2c(O)c(N=NC(=O)c3ccc(S(N)(=O)=O)cc3)c3ccccc32)cc1` as the compound, how does the growth read?
The growth was 100% (inactive).

For `O=[N+]([O-])c1cccc2cc(S(=O)(=O)O)ccc12`, which growth is on record?
The growth was 112% (inactive).

How did the growth turn out when `CN(C)S(=O)(=O)Oc1ccc(-c2sc3cc(OS(=O)(=O)N(C)C)ccc3c2C(=O)c2ccc(OCCN3CCCCC3)cc2)cc1` was run?
Its growth is 61.7% (inactive).

Which growth does the source give for `C=CCn1ccc(=O)nc1SC` here?
The growth was 115% (inactive).

How did the growth turn out when `CN(Cc1ccccc1)c1nc(Cl)c(C2CC(c3ccc4c(c3)OCO4)=NN2c2cc(Cl)cc(Cl)c2)s1` (stereo not given) was run?
The growth was 103% (inactive).

With `O=[N+]([O-])c1ccc(N=Nc2ccccc2)cc1` as the compound, how does the growth read?
Its growth is 109% (inactive).

With `CNC(=O)c1cc(Oc2ccc3nc(Nc4cc(Cl)cc(Cl)c4)ccc3c2)ccn1` as the compound, how does the growth read?
Its growth is 54.1% (inactive).

How did the growth turn out when `NC(=NCCCOc1ccc(F)cc1)Nc1ccc(I)cc1` was run?
Its growth is 27.8% (inactive).

`NC(=S)NN=C1CCC(C2CCCCC2)CC1` (stereo not given) was tested. Which growth did it give?
The growth was 50.9% (inactive) and 46.9% (inactive).

Which growth does the source give for `O=C(Nc1cccc(NC(=O)Nc2cc(C(F)(F)F)ccc2Cl)c1)Nc1cc(C(F)(F)F)ccc1Cl` here?
Its growth is -8.33% (active).

How did the growth turn out when `O=C(CSc1nc2ccccc2[nH]1)Nc1ccc(-c2nc3ccccc3s2)c(Cl)c1` was run?
Its growth is 26.5% (inactive).

`N#Cc1ccc(N2Cc3cc(Cl)ccc3OC3=C2C(=O)N(Cc2ccc(F)cc2)C3=O)cc1` was tested. Which growth did it give?
Its growth is -68.2% (active).

How did the growth turn out when `Cc1nccc2c3ccc(OCc4cn(-c5ccc(Cl)cc5)nn4)cc3n(CCCc3ccccc3)c12` was run?
Its growth is 10.6% (inactive).

With `CCOC(=O)c1sc2nc(-c3cccc(O)c3)nc(N3CCOCC3)c2c1C` as the compound, how does the growth read?
Its growth is 47.5% (inactive).

`COc1cc(OC)c(C(=O)/C=C/c2cccc(OC(C)=O)c2)cc1CC=C(C)C` was tested. Which growth did it give?
Its growth is 58.3% (inactive).

With `O=[N+]([O-])c1cccc(N=C(Nc2cccc([N+](=O)[O-])c2)c2ccccc2)c1` as the compound, how does the growth read?
The growth was 43.2% (inactive).

For `Cc1c(Cl)ccc2c(C(=O)Cl)cc(-c3ccccc3)nc12`, which growth is on record?
Its growth is 101% (inactive).

For `O=c1[nH]nc(-c2ccccc2)c2c(-c3ccccc3)onc12`, which growth is on record?
Its growth is 1.46% (active).

How did the growth turn out when `NC(=O)c1ccc2nc3c(n2c1)C(=O)C(=O)c1ccccc1-3` was run?
The growth was -57.7% (active).

`COc1cccc(C2C(C#N)=C(N)Oc3c2ccc2ccccc32)c1` (stereo not given) was tested. Which growth did it give?
The growth was 11.6% (inactive).

`Cc1cc(C(=O)Nc2cc(Oc3ccc4nc(NC(=O)C5CC5)cn4n3)ccc2C)n(C)n1` was tested. Which growth did it give?
The growth was 21% (inactive).

`N=C(N)c1ccc(-c2ccc(-c3ccccc3)o2)o1` was tested. Which growth did it give?
Its growth is 14.3% (inactive).

Which growth does the source give for `O=C(/C=C/c1cn(-c2ccccc2)nc1-c1ccccc1)CCC(=O)NO` here?
The growth was 101% (inactive).

How did the growth turn out when `CCOCCOCCOCCOCCOCCOCCOCCOCCOCCO` (tested in a mixture with another compound) was run?
The growth was -13.5% (active).

Which growth does the source give for `Cc1ccc(-c2ccc(/C=C(\C#N)c3nc(-c4ccco4)cs3)o2)cc1` here?
The growth was -45.8% (active).

How did the growth turn out when `COc1ccc(N=Cc2c(O)ccc3c2oc2cc(Cl)c(O)c(Cl)c23)cc1` was run?
The growth was 72.5% (inactive).

How did the growth turn out when `O=c1[nH]c2ccccc2n2cc3cccnc3c12` was run?
Its growth is -5.08% (active).

Which growth does the source give for `CCOc1ccccc1-n1c(CN2CCN(C(=O)COc3ccc(CNCCCCCCN4C5CCCC4CC(OC(=O)Nc4cc(C)ccc4OC)C5)cc3)CC2)nc2ccccc2c1=O` (stereo not given) here?
The growth was -79.1% (active).

Which growth does the source give for `CCN1CCN(Cc2ccc(NC(=O)c3cccc(C#Cc4cccc5[nH]nc(N)c45)c3)cc2C(F)(F)F)CC1` here?
Its growth is -30.6% (active).

How did the growth turn out when `O=C(c1ccccc1)[C@@H](c1ccccc1)[C@]1(O)C(=O)Nc2ccccc21` was run?
Its growth is 102% (inactive).

`Cn1cc(-c2nc(-c3c[nH]c4ncccc34)cs2)c2cc(Br)ccc21` was tested. Which growth did it give?
The growth was 5.22% (active).

Which growth does the source give for `C=CCn1c(SCC(=O)c2ccc(OC)cc2)nnc1-c1ccc(OC)cc1` here?
The growth was 90.6% (inactive).

For `[2H]C([2H])([2H])Oc1ccc(F)cc1/C=C/C(=O)/C=C(/C=C/c1cc(F)ccc1OC([2H])([2H])[2H])OB(F)F`, which growth is on record?
The growth was 69.5% (inactive).

`Cc1cc(C=O)c(C)c2c1[nH]c1ccccc12` was tested. Which growth did it give?
The growth was 68.1% (inactive).

`COc1cc(-c2nc3occn3c2-c2ccnc(NCCCNS(=O)(=O)c3ccccc3)n2)ccc1F` was tested. Which growth did it give?
Its growth is 5.92% (active).

For `NC(N)=N/N=C/c1ccccc1`, which growth is on record?
Its growth is 94.2% (inactive).
